# High-throughput results (PubChem BioAssay)
# MIN6 prolif = inducers of beta-cell replication in MIN6 cells | hit rate 0.29% among 330,000 | proliferation, % at 10 µM | MIN6 cells proliferation, ATPlite luminescence, 48 h; cells starved in 0.2% serum; 100% = growth in 10% serum;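 active = compounds whose signal lies at least 3.5 SD above the mean of all wells on their plate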;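 also: 0% = DMSO-treated cells in low-serum medium and 100% = 10% serum control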
# RAD52 inh = inhibitors of human RAD52 DNA annealing; recombinant RAD52 DNA annealing, FRET fluorescence; inhibition, % at 18.7 µM; hit rate 0.46% among 360,000; AID 651710;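 active = every replicate showing at least 50% inhibition; inconclusive = mean inhibition at least 50% but not in every replicate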
# Target sequence (P43351 whole entry, looked up): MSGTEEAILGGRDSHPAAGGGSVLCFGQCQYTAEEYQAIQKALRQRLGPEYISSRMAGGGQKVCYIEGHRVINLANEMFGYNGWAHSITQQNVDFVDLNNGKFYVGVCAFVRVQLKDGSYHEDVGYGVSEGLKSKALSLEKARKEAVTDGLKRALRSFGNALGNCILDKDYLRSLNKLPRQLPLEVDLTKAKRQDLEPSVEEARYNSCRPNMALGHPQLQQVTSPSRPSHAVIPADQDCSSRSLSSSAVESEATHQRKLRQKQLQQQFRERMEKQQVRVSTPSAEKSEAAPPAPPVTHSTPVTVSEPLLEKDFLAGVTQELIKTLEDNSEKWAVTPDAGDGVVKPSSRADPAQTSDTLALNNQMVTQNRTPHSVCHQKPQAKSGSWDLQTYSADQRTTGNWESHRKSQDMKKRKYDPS
# RAD54 branch = blocks human RAD54 Holliday junction branch migration; AID 602329; hit rate 0.14% among 360,000; inhibition, % at 10.4 µM; Q92698; FAM/BHQ fluorescence;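 active = mean normalized replicate activity at least 40 and at least half of replicates scoring 40 or more; inconclusive = only one of the two criteria met; inactive = mean below 40 and under half of replicates reaching 40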;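 also: 0% = median of neutral control wells and 100% = median of positive control wells; inhibitors cause a drop in the FAM fluorescence signal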
# UBC13 inh = blocks human UBC13 polyubiquitin chain formation; TR-FRET; P61088; hit rate 0.47% among 330,000; inhibition, % at 20 µM; AID 485273; in the data active = inhibition above about 45%, passing the limit was not always enough; inconclusive = no clear call, values can overlap the other calls
# Target sequence (P61088 whole entry, looked up): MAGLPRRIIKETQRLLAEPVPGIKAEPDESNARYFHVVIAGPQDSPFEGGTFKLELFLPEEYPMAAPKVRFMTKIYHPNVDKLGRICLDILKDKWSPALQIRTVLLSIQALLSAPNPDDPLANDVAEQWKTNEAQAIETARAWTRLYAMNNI
# PREPL inhibitor = human PREPL enzyme inhibition. Q4J6C6. recombinant PREPL, fluorescence polarization activity-based probe. inhibition, % at 5.96 µM. hit rate 0.68% among 320,000. AID 2751; in the data active = inhibition above about 43%;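 also: 0% = enzyme with DMSO and 100% = wells lacking enzyme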
# DNA FID counter = fluorescent intercalator displacement, NS3 helicase counter-screen; AID 1845; DNA fluorescent intercalator displacement, fluorescence; inhibition, % at 7.9 µM; hit rate 0.17% among 290,000; in the data active = inhibition above about 37%;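 also: 0% = vehicle and 100% = reference compound; higher means more ethidium bromide displaced from hairpin DNA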
# Active calls of the source: *; ? = inconclusive; nt = no result shown; ! = repeats disagree. Compounds with a hit are over-represented: about 1.3% of the library has one in this group of screens.
SMILES,MIN6 prolif,RAD52 inh,RAD54 branch,UBC13 inh,PREPL inhibitor,DNA FID counter
C[C@@H]1CN([C@@H](C)CO)C(=O)c2cc(NC(=O)Nc3ccc(C(F)(F)F)cc3)ccc2O[C@H]1CN(C)C,nt,18,-4,nt,nt,nt
CO[C@H]1CN(C)C(=O)c2ccc(NC(=O)Nc3ccc(Cl)c(Cl)c3)cc2OC[C@H](C)NC[C@@H]1C,nt,51*,-3,nt,nt,nt
CCC(=O)Nc1cccc(C2=NOC3(C2)C[C@@H](C(N)=O)N(C(=O)c2ccccc2C(=O)c2ccccc2)C3)c1 (stereo not given in full),0,nt,-4,-8,0,nt
Cc1c(O)ccc(C(=O)CN2CCN(Cc3ccc4c(c3)OCO4)CC2)c1O,nt,nt,5,nt,6,98*
C[C@H](NC(=O)C[C@@H]1CC[C@H]2[C@@H](COC[C@@H](O)CN2Cc2cc(F)ccc2F)O1)c1ccccc1,nt,-15,6,nt,nt,nt
C/C=C/c1ccc(C2[C@H]3CNC[C@@H]2N3Cc2cc(-c3ccccc3)on2)cc1 (stereo not given in full),nt,52*!,nt,nt,nt,nt
CCOc1ccc(NCc2cccn2-c2nnc(N3CCC(C(=O)NCCCN4CCCCC4CC)CC3)s2)cc1 (stereo not given),-7,33,25,22,35,40*
C[C@H](CO)N1C[C@H](C)[C@@H](CN(C)C(=O)C2CCOCC2)Oc2ncc(C3=CCCC3)cc2C1=O,nt,-9,1,nt,nt,nt
CCN1CCN(C(=O)C2CCN(c3nnc(C)c4c(C)n(-c5ccc(C)cc5)nc34)CC2)CC1,-3,-139,19,-3,42,43*
O=S(=O)(c1cccc(C(F)(F)F)c1)N1CCN(S(=O)(=O)c2ccc3c(c2)OCCO3)CC1,-2,nt,-1,6,15,nt
Oc1[nH]c2c(Cl)cc(Cl)cc2c1N=NC(=S)NCC1CCCO1 (stereo not given),0,nt,nt,-43,15,0
COc1ccc(OCC(O)Cn2c(=N)n(Cc3ccccc3)c3ccccc32)cc1 (stereo not given),-6,nt,23,19,-25,48*
Cc1cc2[nH]c3c4ccccc4nc(C)c3c2cc1C,nt,83*,91*,nt,nt,nt
CC=Cc1ccc2n(c1=O)C[C@H]1[C@H](CO)[C@@H](C(=O)NCC)[C@@H]2N1C(C)=O (mixture of isomers),nt,7,-9,nt,nt,nt
COc1ccc(NC(=O)Nc2ccc3c(c2)C(=O)N([C@H](C)CO)C[C@H](C)[C@H](CN(C)Cc2ccccc2)OCCCC[C@H](C)O3)cc1,nt,54*,8,nt,nt,nt
Cc1c(=O)n(OCc2ccccc2)c2ccccc2[n+]1[O-],-1,nt,-7,2,-36,-4
C[C@H](CO)N1C[C@H](C)[C@@H](CN(C)C(=O)c2ccccn2)Oc2cc(C#Cc3ccccc3)ccc2S1(=O)=O,nt,-21,-2,nt,nt,nt
O=C1O[C@@H](c2ccccc2)[C@@H](c2ccccc2)N2[C@@H](c3ccccc3OCCO)[C@]3(C(=O)Nc4ccc(C#CCCO)cc43)[C@@H](C(=O)N3CCN(c4ncccn4)CC3)[C@H]12,nt,76*,-2,nt,nt,nt
Cc1ccc2nc(N(CCCN(C)C)C(=O)c3ccc(S(=O)(=O)N4CCOCC4)cc3)sc2c1,2,9,2,15,-16,25
CCOC(=O)c1c(C)[nH]c(C)c1C(=O)CSc1nc2ccccc2n1CCC#N,2,nt,2,5,9,-6
CO[C@@H]1CN(C)C(=O)c2cc(NC(=O)Nc3ccccc3Cl)ccc2OC[C@@H](C)N(Cc2ccccc2C(=O)O)C[C@H]1C,nt,2,4,nt,nt,nt
C=CCNC(=S)NNC(=O)c1csc(C)c1CC,0,nt,-4,-7,2,-4
CC(C)NC(=O)Nc1ccc2c(c1)C(=O)N([C@H](C)CO)C[C@H](C)[C@H](CN(C)Cc1ccc(C(=O)O)cc1)OCCCC[C@H](C)O2,nt,-4,2,nt,nt,nt
COc1ccc2c3c([nH]c2c1)[C@H](CO)N(C(=O)Nc1ccc(F)cc1)CC31CN(Cc2nccs2)C1,nt,13,nt,nt,nt,nt
COC(=O)c1ccccc1S(=O)(=O)N1CCC(C(=O)OC(C)C(=O)Nc2ccc(NC(C)=O)cc2)CC1 (stereo not given),0,-9,-6,5,8,-26
SMILES,MIN6 prolif,RAD52 inh,RAD54 branch,UBC13 inh,PREPL inhibitor,DNA FID counter
CCCC(O)C#Cc1cnc2c(c1)C(=O)N([C@H](C)CO)C[C@H](C)[C@H](CN(C)Cc1ccc3c(c1)OCO3)O2 (stereo not given in full),nt,9,7,nt,nt,nt
COc1ccc2c3c(n(C)c2c1)[C@@H](CO)N(C(=O)C1CCCCC1)CC31CCN(C(=O)c2ccncc2)CC1,nt,10,nt,nt,nt,nt
O=C(NCc1ccccn1)[C@H]1[C@H](CO)[C@H]2Cn3c(cccc3=O)[C@@H]1N2CC1CCCCC1,nt,51*,10,nt,nt,nt
CN(C)c1ccc(/C=C/c2ccc3c4ccccc4ccc3[n+]2-c2ccccc2)cc1,nt,45,74*,nt,nt,78*
CCCNC(=O)C[C@@H]1C[C@@H]2c3cc(NC(=O)c4ccc5c(c4)OCO5)ccc3O[C@@H]2[C@@H](CO)O1,nt,nt,4,nt,nt,nt
COc1ccc(S(=O)(=O)N(C)C[C@@H]2Oc3ccc(NC(=O)NC(C)C)cc3CC(=O)N([C@@H](C)CO)C[C@@H]2C)cc1,nt,14,51*,nt,nt,nt
CCS(=O)(=O)Nc1ccc2c(c1)C(=O)N(C)[C@H]1CC[C@H](CC(=O)Nc3ccccc3C)O[C@@H]1CO2,nt,-6,nt,nt,nt,nt
COCC(=O)Nc1ccc2c(c1)C(=O)N(C)[C@H]1CC[C@H](CC(=O)NCc3cccc(F)c3)O[C@H]1CO2,nt,nt,3,nt,nt,nt
CO[C@@H]1CN(C)C(=O)c2ccc(NC(=O)c3cnccn3)cc2OC[C@H](C)N(C(=O)C2CC2)C[C@@H]1C,nt,-14,3,nt,nt,nt
COc1ccccc1N=c1scc(-c2ccc3c(c2)NC(=O)CO3)n1CC1CCCO1 (stereo not given),-3,nt,-1,2,12,-26
COc1ccccc1-c1cn(CC[C@@H]2CC[C@@H](NC(=O)NC(C)C)[C@H](CO)O2)nn1,nt,-4,7,nt,nt,nt
COc1ccc2cc3cc(C(=O)NCCCN4CCOCC4)oc3nc2c1,-1,nt,60*,1,-1,23
